Assay [1] in a line: NCI Yeast Anticancer Drug Screen. Data for the rad50 strain (AID 155).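 Also: 0% = growth of vehicle-only cultures of the same strain.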 Conditions: S. cerevisiae rad50 strain growth inhibition; at 50.0 µM; active compounds read high. The gist of the method: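 Genetically altered yeast (DNA repair pathway); compound treatment; growth inhibition vs vehicle ctrl.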
Assay [2] can be described thus: NCI Yeast Anticancer Drug Screen. Data for the mec2-1 strain (AID 157). Conditions: S. cerevisiae mec2-1 strain, at 50.0 µM, active compounds read high. Put shortly: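 Cells of the genetically defined mec2-1 yeast strain are incubated with test compound. Inhibition of growth is calculated against vehicle-treated controls.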
A short description of assay [3]: NCI Yeast Anticancer Drug Screen. Data for the sgs1 mgt1 strain (AID 161).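 Also: 0% = growth of cultures given vehicle only.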 To be noted: S. cerevisiae sgs1 mgt1 strain, at 50.0 µM, active compounds read high. The gist of the method:
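Mutant yeast exposed to compound; growth scored against vehicle-only wells.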

Assay [4] in a line: NCI Yeast Anticancer Drug Screen. Data for the cln2 rad14 strain (AID 165).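 Also: 0% = growth equal to vehicle treated cultures.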 To be noted: S. cerevisiae cln2 rad14 strain, at 50.0 µM, active compounds read high. The gist of the method: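 The screen exposed genetically defined yeast (cln2 rad14) to test compounds and scored growth inhibition relative to vehicle-treated controls.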
Assay [5] can be described thus: NCI Yeast Anticancer Drug Screen. Data for the bub3 strain (AID 167). To be noted: S. cerevisiae bub3 mutant strain, at 50.0 µM, active compounds read high. Put shortly:
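Yeast carrying a defined mutation is treated with each compound, and growth is compared with that of vehicle-exposed cells to give inhibition.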

Assay [6] in a line: NCI Yeast Anticancer Drug Screen. Data for the mlh1 rad18 strain (AID 175). To be noted: S. cerevisiae mlh1 rad18 strain growth inhibition; at 50.0 µM; active compounds read high. Put shortly:
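Compound-treated yeast growth, normalised to vehicle controls. Strain bears defined DNA repair mutations.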

Structures are written as SMILES. This is part of a sample that, as a whole, favours compounds with a hit. Of some 79,000 tested, about 15% had one in any assay. Values without a mark were called inactive. The source made the active and inactive calls. Rule as the data show it: active = growth inhibition above about 70%; inactive = the rest.

Turning to `O=C(Nc1cc([N+](=O)[O-])ccc1Cl)c1ccc(F)cc1`, the growth inhibition was 13.2% in assay [1]; 6.4% in assay [2]; 14.6% in assay [3]; 17.8% in assay [4]; 28.9% in assay [5]; 19.8% in assay [6].

Regarding `COc1cc(OC)c2c(=O)cc(-c3ccc(OC)c(OC)c3OC)oc2c1`, the growth inhibition was -31.8% in assay [1]; -23.6% in assay [2]; -30.1% in assay [3]; -2.3% in assay [4]; -18.4% in assay [5]; -40.5% in assay [6].

Take `COc1ccc(/C(Cl)=C(\C=O)c2cc(OC)c(OC)c(OC)c2)cc1OC`: the growth inhibition in assay [1] was -0.9%; in assay [2], 23.1%; in assay [3], -5%; in assay [4], 13.8%; in assay [5], -3.45%; in assay [6], 13.9%.

On to `C=CCCC1CN2CCc3cc(OC)c(OC)cc3C2CC1=O` (stereo unspecified), for which the growth inhibition in assay [1] was 15.3%; in assay [2] it was 16.1%; in assay [3], 10.6%; in assay [4], -41.7%; in assay [5], 28.4%; in assay [6] it was 20.1%.

For `CCOC(=O)Cc1nc2sc3c(c2c(=O)[nH]1)CCCC3`, the growth inhibition in assay [1] was 10.4%; in assay [2], 1.8%; in assay [3] it was 22.4%; in assay [4], -0.9%; in assay [5], 3.9%; in assay [6], 17.2%.

As to `OCCN(CO)CCO`, the growth inhibition was -23.8% in assay [1]; 6.35% in assay [2]; -0.25% in assay [3]; -2.6% in assay [4]; 2.6% in assay [5]; -25.2% in assay [6].

Turning to `CCN(CC)CCOC(=O)C1c2ccccc2Oc2ccccc21`, the growth inhibition in assay [1] is 25.2%; in assay [2], -31.5%; in assay [3] it was 9.1%; in assay [4], 13.9%; in assay [5], 21.4%; in assay [6], 15.3%.

For `c1ccc2c(c1)n1nnnc1c1nnnn21`, the growth inhibition in assay [1] was 34.6%; in assay [2], -10.4%; in assay [3], 20.1%; in assay [4] it was 23.7%; in assay [5] it was 4.85%; in assay [6], 24.4%.

For `Cc1c(COC(=O)NC(C)C)c(COC(=O)NC(C)C)c(-c2ccccc2)n1-c1ccccc1`, the growth inhibition in assay [1] was -16%; in assay [2] it was -1.95%; in assay [3] it was 13.8%; in assay [4] it was -8.1%; in assay [5] it was -14.1%; in assay [6] it was 64.2%.

For `CCCCC1(O)c2ccc3ccccc3c2C(O)(CCCC)c2cccc(-c3ccccc3)c21` (stereo unspecified), the growth inhibition in assay [1] was 24.1%; in assay [2], -0.05%; in assay [3], 10.2%; in assay [4], -1.75%; in assay [5], -3.15%; in assay [6] it was 38.8%.

With `COC(=O)C1=C(C(=O)OC)C23CC4CCC2(C(=O)C1O3)C4(C)C` (stereo unspecified), the growth inhibition was 36.4% in assay [1]; 18% in assay [2]; 23% in assay [3]; 8.65% in assay [4]; 21.5% in assay [5]; -5.15% in assay [6].

As for `CN(Cc1ccc(Cl)cc1)C(=O)NCCCCCCNC(=O)N(C)Cc1ccc(Cl)cc1`, the growth inhibition in assay [1] was 96.8% (active); in assay [2], 96.6% (active); in assay [3] it was 95.7% (active); in assay [4], 96.2% (active); in assay [5] it was 95.7% (active); in assay [6], 96.8% (active).

As for `COC(=N)C(C)C`, the growth inhibition in assay [1] is 26.4%; in assay [2], 14.9%; in assay [3] it was 4.9%; in assay [4] it was 13.1%; in assay [5] it was -6.2%; in assay [6], 22.6%.

Consider `NC1C(O)C(N)C(O)C(O)C1O` (stereo unspecified), for which the growth inhibition in assay [1] was 3.3%; in assay [2] it was 20.4%; in assay [3] it was 5.6%; in assay [4] it was 1.6%; in assay [5] it was -13.4%; in assay [6] it was 3.25%.

As to `C=C(Br)CNC(=O)Nc1ccccn1`, the growth inhibition in assay [1] is -10.2%; in assay [2], 4.55%; in assay [3], -3.3%; in assay [4], -4.15%; in assay [5], -4.85%; in assay [6], -8.75%.

As for `CC(C)(C)c1ccc(/C=N/NC(=O)c2cccnc2)cc1`, the growth inhibition in assay [1] was 0.55%; in assay [2] it was 8.45%; in assay [3] it was 4.15%; in assay [4] it was 14.3%; in assay [5], 11.3%; in assay [6] it was 9.45%.

Consider `O=C1OC(c2ccc(Cl)cc2)=C/C1=C/c1ccccn1`, for which the growth inhibition is -1.4% in assay [1]; 10% in assay [2]; 5.2% in assay [3]; -34% in assay [4]; 4.55% in assay [5]; 11.3% in assay [6].

In the case of `O=S(=O)(O)c1cc[n+]([O-])cc1`, the growth inhibition in assay [1] is 1.6%; in assay [2] it was 12.7%; in assay [3], -2.8%; in assay [4], 32.5%; in assay [5], 11.8%; in assay [6] it was -8.65%.

Consider `N#CC1=C(O)NC(O)=C(C#N)C12C(=O)Nc1ccccc12`, for which the growth inhibition is 4.1% in assay [1]; 2.85% in assay [2]; 2.05% in assay [3]; 3.15% in assay [4]; 13.2% in assay [5]; 10.3% in assay [6].

Consider `O=c1[nH]c2c(Cl)cc(Cl)c(Cl)c2c2ccccc12`, for which the growth inhibition was -0.45% in assay [1]; 7.65% in assay [2]; 1.5% in assay [3]; -18.4% in assay [4]; 21.1% in assay [5]; 4.85% in assay [6].

Take `COc1ccc2c(c1)CN(C)c1ccc(OC)cc1CN2C`: the growth inhibition is 10.7% in assay [1]; -18.6% in assay [2]; 12.2% in assay [3]; 12.4% in assay [4]; 12.5% in assay [5]; 24.6% in assay [6].

Source of the values: PubChem BioAssay (NCI).
